# Measured values reported in PubChem BioAssay AID1159580 (chemical genetic matrix, 2015).
# About 2,000 (36%) of roughly 5,500 compounds were called active. About 18% were inconclusive and are not listed. The list shows a part of the results. A number with no mark means an inactive call. Rule as the data show it: active = normalized growth mostly below about 0.91 (no sharp cut-off); inconclusive = no clear call, values can overlap the other calls; inactive = mostly above about 0.92.
# Assay: chemical genetic growth profiling, strain panel (AID 1159580);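 also: tested at 20 µM; growth read once vehicle control cultures reached saturation at 30 °C; 1 = growth at the plate median or of vehicle wells; lower values mean less growth of the strain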
# Details: S. cerevisiae deletion strains, growth OD
# [1] = locus YHR030C, strain SLT2, hits give low values
# [2] = locus YHR079C, strain IRE1, hits give low values
# [3] = locus YJL095W, strain BCK1, hits give low values
# [4] = locus YJR066W, strain TOR1, hits give low values
# [5] = locus YLR113W, strain HOG1, hits give low values
# [6] = locus YNL183C, strain NPR1, hits give low values
# [7] = locus YOR231W, strain MKK1, hits give low values
# [8] = locus YPL256C, strain CLN2, hits give low values
compound,measurement,setting,value
CN1CCC(=C2c3ccccc3CCc3sccc32)CC1,normalized growth,"locus YAL021C, strain ccr4, hits give low values",0.91
same,normalized growth,"locus YAL026C, strain drs2, hits give low values",0.956
same,normalized growth,"locus YAL030W, strain snc1, hits give low values",0.987
same,normalized growth,"locus YBL061C, strain skt5, hits give low values",0.967
same,normalized growth,"locus YBR009C, strain hhf1, hits give low values",0.986
same,normalized growth,"locus YBR023C, strain chs3, hits give low values",0.969
same,normalized growth,"locus YBR171W, strain sec66, hits give low values",0.961
same,normalized growth,"locus YBR231C, strain swc5, hits give low values",0.965
same,normalized growth,"locus YBR279W, strain paf1, hits give low values",0.959
same,normalized growth,"locus YCL011C, strain gbp2, hits give low values",0.958
same,normalized growth,"locus YCL016C, strain dcc1, hits give low values",0.948
same,normalized growth,"locus YCL069W, strain vba3, hits give low values",0.977
same,normalized growth,"locus YCR088W, strain abp1, hits give low values",0.979
same,normalized growth,"locus YDL005C, strain med2, hits give low values",0.968
same,normalized growth,"locus YDL040C, strain nat1, hits give low values",0.98
same,normalized growth,"locus YDR001C, strain nth1, hits give low values",0.96
same,normalized growth,"locus YDR069C, strain doa4, hits give low values",0.905
same,normalized growth,"locus YDR137W, strain rgp1, hits give low values",1.08
same,normalized growth,"locus YDR159W, strain sac3, hits give low values",0.952
same,normalized growth,"locus YDR195W, strain ref2",0.954
same,normalized growth,"locus YDR297W, strain sur2, hits give low values",0.976
same,normalized growth,"locus YDR334W, strain swr1, hits give low values",0.972
same,normalized growth,"locus YDR335W, strain msn5, hits give low values",0.949
same,normalized growth,"locus YDR392W, strain spt3, hits give low values",0.93
same,normalized growth,"locus YEL003W, strain gim4, hits give low values",0.982
same,normalized growth,"locus YEL037C, strain rad23, hits give low values",0.975
same,normalized growth,"locus YEL061C, strain CIN8 (second series), hits give low values",0.967
same,normalized growth,"locus YER015W, strain faa2, hits give low values",0.967
same,normalized growth,"locus YER016W, strain bim1, hits give low values",0.995
same,normalized growth,"locus YER111C, strain swi4, hits give low values",0.954
same,normalized growth,"locus YER155C, strain BEM2 (second series), hits give low values",0.933
same,normalized growth,"locus YFR010W, strain ubp6, hits give low values",0.961
same,normalized growth,"locus YGL167C, strain pmr1, hits give low values",0.969
same,normalized growth,"locus YGL173C, strain kem1, hits give low values",0.972
same,normalized growth,"locus YGL227W, strain vid30, hits give low values",0.941
same,normalized growth,"locus YGL240W, strain doc1, hits give low values",0.998
same,normalized growth,"locus YGL253W, strain hxk2, hits give low values",0.977
same,normalized growth,"locus YHR013C, strain ard1, hits give low values",0.842 (active)
same,normalized growth,"locus YHR027C, strain rpn1, hits give low values",0.954
same,normalized growth,[1],0.943
same,normalized growth,[2],0.97
same,normalized growth,"locus YHR142W, strain chs7, hits give low values",0.951
same,normalized growth,"locus YJL092W, strain hpr5, hits give low values",0.975
same,normalized growth,"locus YJL095W, strain BCK1 (second series), hits give low values",0.973
same,normalized growth,[3],1.02
same,normalized growth,"locus YJL115W, strain asf1, hits give low values",0.922
same,normalized growth,"locus YJL129C, strain trk1, hits give low values",0.967
same,normalized growth,"locus YJL154C, strain vps35, hits give low values",0.968
same,normalized growth,"locus YJL164C, strain tpk1, hits give low values",0.968
same,normalized growth,"locus YJL166W, strain qcr8, hits give low values",0.98
same,normalized growth,[4],0.941
same,normalized growth,"locus YKL160W, strain elf1, hits give low values",0.935
same,normalized growth,"locus YKR026C, strain gcn3, hits give low values",0.966
same,normalized growth,"locus YKR091W, strain srl3, hits give low values",0.964
same,normalized growth,"locus YLL001W, strain dnm1, hits give low values",0.987
same,normalized growth,"locus YLL026W, hits give low values",0.982
same,normalized growth,"locus YLL041C, strain sdh2, hits give low values",0.961
same,normalized growth,"locus YLR027C, strain aat2, hits give low values",0.95
same,normalized growth,[5],1.01
same,normalized growth,"locus YLR221C, strain rsa3, hits give low values",0.997
same,normalized growth,"locus YLR258W, strain gsy2, hits give low values",0.966
same,normalized growth,"locus YLR262C, strain YPT6 (second series), hits give low values",1.01
same,normalized growth,"locus YLR320W, strain mms22, hits give low values",0.98
same,normalized growth,"locus YLR342W, strain FKS1, hits give low values",0.973
same,normalized growth,"locus YLR357W, strain rsc2, hits give low values",0.946
same,normalized growth,"locus YLR370C, strain arc18, hits give low values",0.96
same,normalized growth,"locus YLR384C, strain iki3, hits give low values",0.967
same,normalized growth,"locus YML120C, strain ndi1, hits give low values",0.97
same,normalized growth,"locus YMR058W, strain fet3, hits give low values",0.955
same,normalized growth,"locus YMR125W, strain sto1, hits give low values",0.933
same,normalized growth,"locus YMR129W, hits give low values",0.979
same,normalized growth,"locus YMR205C, strain PFK2, hits give low values",0.958
same,normalized growth,"locus YMR231W, strain pep5, hits give low values",0.979
same,normalized growth,"locus YNL071W, strain lat1, hits give low values",0.958
same,normalized growth,[6],0.97
same,normalized growth,"locus YNL209W, strain ssb2, hits give low values",0.962
same,normalized growth,"locus YNL248C, strain rpa49, hits give low values",0.955
same,normalized growth,"locus YNL322C, strain KRE1 (second series), hits give low values",0.936
same,normalized growth,"locus YNR049C, strain mso1, hits give low values",0.97
same,normalized growth,"locus YOR001W, strain rrp6, hits give low values",0.948
same,normalized growth,"locus YOR070C, strain gyp1, hits give low values",0.98
same,normalized growth,"locus YOR080W, strain dia2, hits give low values",0.975
same,normalized growth,"locus YOR083W, strain WHI5, hits give low values",0.913
same,normalized growth,"locus YOR106W, strain vam3, hits give low values",0.889
same,normalized growth,[7],0.969
same,normalized growth,"locus YOR265W, strain rbl2, hits give low values",0.969
same,normalized growth,"locus YOR270C, strain vph1, hits give low values",0.872
same,normalized growth,"locus YOR290C, strain snf2, hits give low values",0.916
same,normalized growth,"locus YPL051W, strain arl3, hits give low values",0.956
same,normalized growth,"locus YPL078C, strain atp4, hits give low values",0.957
same,normalized growth,"locus YPL106C, strain sse1, hits give low values",0.942
same,normalized growth,"locus YPL240C, strain hsp82, hits give low values",0.967
same,normalized growth,[8],0.963
CN1CCC(=C2c3ccccc3C=Cc3ccccc32)CC1,normalized growth,"locus YAL013W, strain DEP1, hits give low values",0.966
same,normalized growth,"locus YAL040C, strain CLN3, hits give low values",0.99
same,normalized growth,"locus YCL061C, strain MRC1 (second series), hits give low values",0.99
same,normalized growth,"locus YDR150W, strain NUM1, hits give low values",1
same,normalized growth,"locus YDR363W, strain ESC2, hits give low values",1
same,normalized growth,"locus YER002W, strain NOP16, hits give low values",0.995
same,normalized growth,"locus YGR078C, strain PAC10, hits give low values",1
same,normalized growth,"locus YGR229C, strain SMI1, hits give low values",0.959
same,normalized growth,[1],0.965
same,normalized growth,[2],0.967
same,normalized growth,[3],0.968
same,normalized growth,[4],0.942
same,normalized growth,[5],0.942
same,normalized growth,"locus YMR307W, strain GAS1, hits give low values",1.01
same,normalized growth,"locus YNL175C, strain NOP13, hits give low values",0.986
same,normalized growth,[6],0.914
same,normalized growth,"locus YNL197C, strain WHI3, hits give low values",1.01
same,normalized growth,"locus YNL224C, strain SQS1, hits give low values",0.995
same,normalized growth,"locus YNL322C, strain KRE1, hits give low values",0.993
same,normalized growth,"locus YOR083W, strain WHI5 (second series), hits give low values",1.01
same,normalized growth,[7],0.965
same,normalized growth,"locus YPL055C, strain LGE1, hits give low values",0.973
same,normalized growth,[8],0.932
